This is an account of results in PubChem BioAssay AID602329 (Broad Institute, 2012).

A word on the inhibition: it is the relative decrease from the control value, in per cent.

Each structure is given as a SMILES string. Screen size: about 360,000 compounds; about 510 (0.14%) were called active. This is one part of a sample in which actives are shown more often than they occur. Unmarked numbers belong to inactive results.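 Rule for the calls: active = mean normalized replicate activity at least 40 and at least half of replicates scoring 40 or more; inconclusive = only one of the two criteria met; inactive = mean below 40 and under half of replicates reaching 40.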

Chain of DNA repair and recombination protein RAD54-like (Homo sapiens) (Q92698 whole entry, looked up): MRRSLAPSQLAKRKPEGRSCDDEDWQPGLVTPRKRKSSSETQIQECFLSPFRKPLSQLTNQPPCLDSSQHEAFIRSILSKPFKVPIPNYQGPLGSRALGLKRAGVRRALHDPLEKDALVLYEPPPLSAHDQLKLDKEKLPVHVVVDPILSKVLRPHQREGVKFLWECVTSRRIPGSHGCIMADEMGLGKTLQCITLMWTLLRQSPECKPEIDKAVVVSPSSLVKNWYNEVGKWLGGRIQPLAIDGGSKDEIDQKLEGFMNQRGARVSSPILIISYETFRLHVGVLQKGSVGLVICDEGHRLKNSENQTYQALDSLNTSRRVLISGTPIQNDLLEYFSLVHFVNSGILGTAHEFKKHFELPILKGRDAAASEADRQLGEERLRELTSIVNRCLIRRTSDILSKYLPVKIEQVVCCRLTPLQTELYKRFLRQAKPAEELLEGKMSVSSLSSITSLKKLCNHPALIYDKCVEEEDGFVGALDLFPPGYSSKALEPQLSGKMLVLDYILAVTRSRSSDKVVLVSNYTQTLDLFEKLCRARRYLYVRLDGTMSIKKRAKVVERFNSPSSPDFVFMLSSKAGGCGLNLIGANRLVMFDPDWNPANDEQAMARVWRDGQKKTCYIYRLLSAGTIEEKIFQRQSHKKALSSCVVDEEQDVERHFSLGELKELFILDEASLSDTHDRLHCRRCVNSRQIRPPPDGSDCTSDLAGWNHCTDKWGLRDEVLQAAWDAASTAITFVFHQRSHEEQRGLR

This test addresses DNA repair and recombination protein RAD54-like (Homo sapiens) (UniProt Q92698). Kind of test: RAD54 Holliday junction migration blockers – biochemical, fluorescence, single point, primary screen (AID 602329).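 Note: 0% = median of neutral control wells and 100% = median of positive control wells; inhibitors cause a drop in the FAM fluorescence signal.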 To be noted: RAD54 Holliday junction branch migration, FAM/BHQ fluorescence; at 10.4 µM; active compounds read high.
With `C[C@H](CO)N1C[C@H](C)[C@H](CN(C)C(=O)Nc2ccccc2)Oc2c(NC(=O)Nc3ccc(C(F)(F)F)cc3)cccc2C1=O`, the inhibition was 0.373%. For the compound `C[C@@H]1CN([C@@H](C)CO)C(=O)c2cc(NC(=O)CCN3CCOCC3)ccc2O[C@@H]1CN(C)S(=O)(=O)c1ccccc1`, the inhibition was 5.08%. For `C[C@@H]1CN([C@@H](C)CO)C(=O)Cc2cc(NC(=O)Nc3ccc(C(F)(F)F)cc3)ccc2O[C@H]1CN(C)C(=O)Nc1ccc(F)cc1` the value was 0.667%; for `C[C@H](CO)N1C[C@H](C)[C@@H](CN(C)S(=O)(=O)c2ccc(Cl)cc2)Oc2ccc(NS(=O)(=O)c3cn(C)cn3)cc2C1=O`, -4.21%. With `CCCNC(=O)C[C@@H]1CC[C@@H]2[C@H](COc3ccc(NC(=O)c4cc(F)cc(F)c4)cc3C(=O)N2C)O1` the figure was 1.51%; with `CCCNC(=O)Nc1ccc2c(c1)C(=O)N(C)C[C@H](OC)[C@H](C)CN(Cc1ccncc1)[C@H](C)CO2`, 3.54%; with `COCC(=O)Nc1ccc2c(c1)C(=O)N(C)C[C@@H](OC)[C@H](C)CN(C(=O)CC1CC1)[C@H](C)CO2`, 3.23%. With `C/C=C/c1cnc2c(c1)C(=O)N([C@@H](C)CO)C[C@H](C)[C@H](CN(C)C(=O)CN1CCOCC1)O2` the figure was 2.37%.

Take `COc1ccccc1NC(=O)N1[C@H](C#N)[C@H](c2ccccc2)[C@H]1CO`: the inhibition is 10.5%. In the case of `Cc1ccccc1-c1ccc2c(c1)O[C@@H](CN(C)Cc1ccc(C(=O)O)cc1)[C@H](C)CN([C@H](C)CO)S2(=O)=O`, the inhibition was 0.48%. With `C[C@@H](NC(=O)C[C@H]1C[C@H]2c3cc(NC(=O)C4CCOCC4)ccc3O[C@H]2[C@@H](CO)O1)c1ccccc1` the figure was -0.474%; with `CO[C@H]1CN(C)C(=O)c2ccc(NC(=O)c3cc(C)on3)cc2OC[C@H](C)N(C)C[C@H]1C`, -1.45%.

As to `COc1ccc(S(=O)(=O)Nc2cccc3c2O[C@@H](CN(C)S(=O)(=O)c2c(C)noc2C)[C@@H](C)CN([C@H](C)CO)C3=O)cc1`, the inhibition is 4.47%.

Regarding `COc1ccc(CCNC(=O)c2ccc3c(c2)NC(=O)C(N2CCOCC2)S3)cc1OC` (stereo not drawn), the inhibition was -1.36%. For `C#CCOCCOCCOCCNc1nc(N2CCN(C(=O)C([C@@H](C)O)n3cc([C@@H](N)CCCCN)nn3)CC2)nc(N2CCN(C(=O)[C@H](CCCCN)n3cc(CN)nn3)CC2)n1` (stereo partly drawn) the value was 69.5% (active); for `C[C@H](CO)N1C[C@H](C)[C@@H](CN(C)S(=O)(=O)c2cn(C)cn2)Oc2ccc(N(C)C)cc2CC1=O`, -0.235%; for `CCN(CC)CCCNC(=O)c1cc2c(=O)[nH]c3ccc(C)cc3c2s1`, 51.5% (active). Take `C[C@@H]1CN([C@@H](C)CO)C(=O)c2cc(NC(=O)Nc3ccc(C(F)(F)F)cc3)ccc2O[C@@H](C)CCCCO[C@H]1CN(C)C(=O)CCCN(C)C`: the inhibition was 25%.
